Reference: PubChem BioAssay (NCATS)
Results filed as inconclusive are left out. Active and inactive are the calls of the source. Calls follow the shape of the dose curve; as a rule, active = well fitted curve in the direction sought with a large enough effect; inconclusive = small, poorly fitted or top-dose-only effect, or another doubt; inactive = no such curve, though single readings can be large; an effect the other way counts as inactive or inconclusive.

Experiments:
[1] = target: Glutaminase kidney isoform, mitochondrial (Homo sapiens) (UniProt O94925); assay: qHTS for Inhibitors of Glutaminase (GLS): LOPAC Validation (AID 624146);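 also: glutamate product detected by oxidase and peroxidase coupled Amplex red fluorescence gain; series mostly up to about 46 µM; nearly all actives have a fitted effect of over 60% in size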
Glutaminase kidney isoform, mitochondrial (Homo sapiens), sequence (O94925 whole entry, looked up, canonical isoform): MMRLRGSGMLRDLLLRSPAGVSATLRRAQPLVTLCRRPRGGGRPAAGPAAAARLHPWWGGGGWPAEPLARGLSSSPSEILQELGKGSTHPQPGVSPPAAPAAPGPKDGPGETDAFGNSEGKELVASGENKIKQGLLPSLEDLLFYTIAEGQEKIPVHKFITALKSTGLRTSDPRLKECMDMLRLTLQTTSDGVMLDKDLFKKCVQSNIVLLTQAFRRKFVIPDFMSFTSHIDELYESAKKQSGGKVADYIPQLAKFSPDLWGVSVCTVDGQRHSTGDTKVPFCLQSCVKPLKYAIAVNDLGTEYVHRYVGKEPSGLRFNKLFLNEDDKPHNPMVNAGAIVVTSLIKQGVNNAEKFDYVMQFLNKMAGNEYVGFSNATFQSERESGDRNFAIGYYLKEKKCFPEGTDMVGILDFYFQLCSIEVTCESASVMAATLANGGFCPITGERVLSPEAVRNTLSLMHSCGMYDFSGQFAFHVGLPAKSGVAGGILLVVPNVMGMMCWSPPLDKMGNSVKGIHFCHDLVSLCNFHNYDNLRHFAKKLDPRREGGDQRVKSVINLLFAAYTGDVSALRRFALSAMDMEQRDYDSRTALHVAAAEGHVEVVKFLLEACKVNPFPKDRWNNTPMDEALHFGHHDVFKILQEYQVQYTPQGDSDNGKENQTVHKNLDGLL
Method in brief: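 Two-point fluorescence kinetic (t0, 30 min RT) for hKGA; glutamate detected via glutamate oxidase–HRP–Amplex Red. Substrate: 1 mM L-glutamine solution; buffer 45 mM KH2PO4, pH 8.2.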

[2] = qHTS of Trypanosoma Brucei Inhibitors: LOPAC Validation (AID 624147)
Method in brief: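 Activity of T. brucei pyruvate kinase was followed by Kinase-Glo Plus luminescence after the enzyme reacted 45 min at room temperature with 130 uM ADP (final) and substrate. Test compounds were added before ADP at multiple concentrations.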

[3] = target: Glucagon-like peptide 1 receptor (Homo sapiens) (UniProt P43220); assay: qHTS of GLP-1 Receptor Agonists: LOPAC Validation (AID 624148);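 also: higher luminescence signal means agonism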
Glucagon-like peptide 1 receptor (Homo sapiens), sequence (P43220 whole entry, looked up): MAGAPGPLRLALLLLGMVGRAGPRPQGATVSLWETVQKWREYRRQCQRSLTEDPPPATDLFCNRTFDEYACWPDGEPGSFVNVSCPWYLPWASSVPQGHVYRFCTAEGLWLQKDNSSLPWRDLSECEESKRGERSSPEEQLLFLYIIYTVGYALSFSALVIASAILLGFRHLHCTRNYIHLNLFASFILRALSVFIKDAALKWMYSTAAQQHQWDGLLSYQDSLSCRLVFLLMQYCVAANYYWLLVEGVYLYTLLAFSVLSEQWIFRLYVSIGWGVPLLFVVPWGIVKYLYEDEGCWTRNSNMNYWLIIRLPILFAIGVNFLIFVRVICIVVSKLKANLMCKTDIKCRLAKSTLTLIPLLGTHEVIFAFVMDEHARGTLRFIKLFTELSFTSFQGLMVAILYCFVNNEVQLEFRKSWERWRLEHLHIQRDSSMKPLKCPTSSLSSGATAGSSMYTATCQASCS
Method in brief: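 HEK293 cells stably co-expressing a cAMP-responsive luciferase reporter and a hypersensitive GLP-1R were plated 12 h at 37 °C and exposed to compounds for 4-6 hr at 37 °C, 5% CO2. Luminescence was read 12 min after adding detection reagent.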

[4] = qHTS of Nrf2 Activators: LOPAC Validation (AID 624149)
Method in brief: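 ARE reporter activation measured in AREc32 firefly luciferase cells after 24 hr compound exposure; Steady-Glo luminescence.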

[5] = HTS Assay for Allosteric Antagonists of the Human D2 Dopamine Receptor: Hit Validation in HTRF (AID 624455); also: potency is read from the fitted curve at half-maximal effect;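 also: stable D1 dopamine receptor cell line scored for blocking the D1 response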
Method in brief: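 Signal from an HTRF read-out in D1-expressing stable cells gave hit activity as inhibition of the D1 response.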

Measured: Potency

CNC(=O)[C@H]1O[C@@H](n2cnc3c(NCc4ccc(N)cc4)ncnc32)[C@H](O)[C@@H]1O
inactive: all assays above

CN(C)C(N)=NCCC[C@H](N)C(=O)O
inactive: all assays above

Nc1nc(SCc2ccc([N+](=O)[O-])cc2)c2ncn([C@@H]3O[C@H](CO)[C@@H](O)[C@H]3O)c2n1
inactive: all assays above

O=C1O/C(=C/Br)CCC1c1cccc2ccccc12 (stereo not given)
inactive: all assays above

COc1cccc(OC)c1OCCNCC1COc2ccccc2O1 (stereo not given)
active: [5] 92 nM
inactive: all other assays above

NCCCCC(=O)O
inactive: all assays above

O=C(O)c1cc(=O)c2c(Cl)cc(Cl)cc2[nH]1
inactive: all assays above

CC(=O)N[C@H](C(=O)O)C(C)(C)SN=O
inactive: all assays above

C[N+]1(C)CCC(OC(=O)C(c2ccccc2)c2ccccc2)CC1
inactive: all assays above

Nc1ncnc2c1c(I)cn2[C@@H]1C[C@H](N)[C@@H](O)[C@H]1O
inactive: all assays above

CNc1ncnc2c1ncn2[C@@H]1O[C@H](CO)[C@@H](O)[C@H]1O
inactive: all assays above

CCCC1(C)C(C#N)(C#N)C1(C#N)C#N
inactive: all assays above

CCCn1c(=O)c2[nH]c(-c3ccc(OCC(=O)NCCN)cc3)nc2n(CCC)c1=O
inactive: all assays above

COc1cc2nc(N3CCN(C(=O)OCc4ccccc4)C(C(=O)NC(C)(C)C)C3)nc(N)c2cc1OC (stereo not given)
inactive: all assays above

CN(C)c1ccc(/C=C2\C(=O)Nc3ccccc32)cc1
inactive: all assays above

O=S(=O)(c1cccc2c(I)cccc12)N1CCCNCC1
inactive: all assays above

CC(COc1ccc(/C=C/c2ccccc2)cc1)[N+](C)(C)C (stereo not given)
inactive: all assays above

O=C(O)CC[C@@H](C(=O)O)N1C(=O)c2ccccc2C1=O
inactive: all assays above

O=C(O)c1cc(=O)c2ccccc2[nH]1
inactive: all assays above

COC(=O)c1c(C)[nH]c(C)c1C(=O)c1ccccc1Cc1ccccc1
inactive: all assays above

O=C(O)CNC(=O)C(CS)Cc1ccccc1 (stereo not given)
inactive: all assays above

CC[C@@H](C)[C@H]1O[C@]2(CC[C@H]1C)C[C@@H]1C[C@@H](CC=C(C)[C@@H](O[C@H]3C[C@H](OC)[C@@H](O[C@H]4C[C@H](OC)[C@@H](O)[C@H](C)O4)[C@H](C)O3)[C@@H](C)C=CC=C3CO[C@@H]4[C@H](O)C(C)=C[C@@H](C(=O)O1)[C@]34O)O2
inactive: all assays above

NS(=O)(=O)C#Cc1ccccc1
inactive: all assays above

Cc1cc(NC(=O)Nc2ccc3c(ccn3C)c2)sn1
inactive: all assays above

Cc1cc2c(cc1Cl)N(C(=O)Nc1ccc(Oc3cccnc3C)nc1)CC2
inactive: all assays above

O=C(O)[C@@H]1C[C@H](C(=O)O)N1
inactive: all assays above

N[C@@H](CC(=O)O)C(=O)O
inactive: all assays above

CCCCN1CCC(n2c(=O)[nH]c3ccccc32)CC1
inactive: all assays above

Brc1c(Br)c(Br)c2n[nH]nc2c1Br
inactive: all assays above

OC[C@H]1O[C@@H](n2cnc3c(NC4CCCCC4)ncnc32)[C@H](O)[C@@H]1O
inactive: all assays above
